# RORgamma inh: inhibitors of mouse ROR gamma transcriptional activity; Drosophila S2 Gal4-RORgamma UAS-luciferase reporter, 20 h; Potency, µM (series often up to 53.6 µM), for the others: at the top dose activity change, negative = inhibition, actives largely listed as inhibitors; hit rate 5.4% among 310,000; AID 2551; further: nearly all actives have a fitted effect of over 60% in size
#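 Drosophila Schneider cells stably carrying a metallothionein-driven Gal4 DBD–ROR gamma fusion and a UAS-Photinus luciferase reporter were exposed to compound for 1 hr, then induced with copper sulfate (700 uM final) for 20 hr at ambient temperature before luminescence reading.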
# VP16 counter: Gal4-VP16 reporter inhibition counter-screen. Drosophila S2 Gal4-VP16 UAS-luciferase, luminescence, 20 h. Potency, µM (titrated, usually from 53.6 µM), inactives show at the highest dose activity, negative = inhibition, hits mostly inhibitors. hit rate 3.5% among 310,000. AID 2546;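 further: Gal4-VP16 expression switched on by copper sulfate through the metallothionein promoter; nearly all actives have a fitted effect of over 50% in size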
# PLK1 PBD block: inhibitors of human PLK1 polo-box domain binding | Potency, µM, for inactives: max response, negative = inhibition, usual class: inhibitors | Plk1 PBD binding of FITC phosphopeptide, fluorescence polarization | AID 720504 | P53350 | hit rate 2.8% among 360,000; further: series mostly up to about 57 µM; nearly all actives have a fitted effect of over 65% in size
# Target sequence (P53350 whole entry, looked up, the tested form may be a part): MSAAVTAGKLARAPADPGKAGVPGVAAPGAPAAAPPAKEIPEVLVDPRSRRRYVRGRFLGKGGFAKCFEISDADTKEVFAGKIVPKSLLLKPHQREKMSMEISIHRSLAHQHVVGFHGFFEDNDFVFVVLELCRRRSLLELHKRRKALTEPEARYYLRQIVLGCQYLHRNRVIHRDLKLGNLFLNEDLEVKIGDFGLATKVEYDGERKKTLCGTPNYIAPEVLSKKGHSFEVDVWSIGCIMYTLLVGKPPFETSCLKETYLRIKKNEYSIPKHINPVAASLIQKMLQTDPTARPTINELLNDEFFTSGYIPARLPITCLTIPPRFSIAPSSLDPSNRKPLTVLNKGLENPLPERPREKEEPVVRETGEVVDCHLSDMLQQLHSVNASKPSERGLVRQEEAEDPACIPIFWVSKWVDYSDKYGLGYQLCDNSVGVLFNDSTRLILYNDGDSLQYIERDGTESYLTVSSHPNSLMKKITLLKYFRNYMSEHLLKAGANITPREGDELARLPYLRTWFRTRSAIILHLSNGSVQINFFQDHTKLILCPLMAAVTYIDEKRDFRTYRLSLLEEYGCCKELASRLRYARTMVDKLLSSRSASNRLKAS
# Sfp inh: Sfp phosphopantetheinyl transferase inhibition | Biochemical Sfp PPTase activity, qHTS | Q9F4F7 | AID 1490 | hit rate 3.5% among 310,000 | Potency, µM, for the others: largest response in the series, negative = inhibition, most hits filed as inhibitors;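 further: the enzyme is Sfp with the accession as filed and its product quenches rhodamine fluorescence; 0% = enzyme reaction without inhibitor and -100% = no enzyme wells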
#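 Buffer: 50 mM Hepes-Na pH 7.6, 10 mM MgCl2, 0.01% Nonidet P-40, 0.01% BSA. Enzyme 15 nM, pre-exposed to compound 15 min; substrates then added and fluorescence change tracked over 30 min.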
# ALDH1A1 inh: ALDH1A1 (human) enzyme inhibition; Purified ALDH1A1, NADH fluorescence, propionaldehyde substrate; AID 1030; Potency, µM (titrated, usually from 75.3 µM), for the others: at the highest dose activity, negative = inhibition, actives largely listed as inhibitors; hit rate 7.3% among 220,000; active means well fitted inhibition curve with a large enough effect, not every such curve was filed as active; inconclusive means small, poorly fitted or top-dose-only effect, or another doubt; inactive means no such curve, though single readings can be large or run the other way;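 further: plate controls were no enzyme wells and a reference inhibitor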
# * marks the source's active call; other numbers are inactive results; ? = inconclusive; . = no result given; [ ] = another dose, or the depositor's remark. Hits are enriched below; roughly 12% of the tested compounds scored in any of these assays. Unless noted, the call rests on the fitted dose curve; in most records, active means well fitted curve in the direction sought with a large enough effect; inconclusive means small, poorly fitted or top-dose-only effect, or another doubt; inactive means no such curve, though single readings can be large; an effect the other way counts as inactive or inconclusive. Unless noted, on the % scale 0 is the no-effect control and ±100 the full control effect; potency means the concentration at half of the fitted maximal effect.
SMILES,RORgamma inh,VP16 counter,PLK1 PBD block,Sfp inh,ALDH1A1 inh
Cc1ccc(-n2c(COc3ccccc3)n[nH]c2=S)cc1,2.51µM*,?,-20.3%,3.2%,?
OC[C@H]1O[C@@H](c2nc3ccc(-c4nc(-c5ccc(Br)cc5)no4)cc3[nH]2)C[C@@H]1O,.,.,-0.8%,.,.
Cc1ccc2nc(-c3ccccc3)c(CN3CCSCC3)n2c1,15.8µM*,-4.8%,-13.8%,6.7%,-3.1%
O=C(c1ccc2c(=O)n(Cc3ccco3)c(=S)[nH]c2c1)N1CCN(c2ccccc2)CC1,?,-3.5%,-12.7%,-0.4%,?
CCc1c(C)[nH]c2c1C(=O)[C@H](CN1CCOCC1)CC2,1.4%[2.98 µM],-0.7%[17 µM],.,?,5.2%[20.9 µM]
C[C@@H](CN(C)C)CN1c2ccccc2CCc2ccccc21,4.4%[2.98 µM],-10.9%[17 µM],.,16.3%,8.3%[20.9 µM]
CNc1ncncc1-c1ccc(C(=O)N(C)C)cc1,-26.1%,13.2%,.,-22.4%,?
COCCN1C(=O)/C(=C/c2cc3c(cc2Br)OCO3)NC1=S,11.2µM*,?,?,-16.2%,0.199µM*
O=S(=O)(c1ccc(N2CCCC2)cc1)C(F)(F)F,?,5.62µM*,-1.3%,2.6%,-0.8%
CCCC(=O)c1ccc(N2CCN(C(=O)c3ccccc3Br)CC2)c(F)c1,?,?,-1.5%,-12.7%,15.8µM*
CNC(=S)N/N=C/c1ccc(OCC(=O)Nc2c(C)cc(C)cc2C)c(OC)c1,14.1µM*,12.6µM*,-11.3%,-2.1%,10.8%
Cc1cc(F)ccc1S(=O)(=O)Nc1ncnc2sc3c(c12)CCC3,10.0%,0.9%,16.8µM*,16.7%,-3.8%
N=C1/C(=C\c2ccc(OC(=O)c3ccc(F)cc3)cc2)C(=O)N=C2SC(N3CCCC3)=NN12,-33.3%,-15.1%,?,-14.4%,.
c1ccc(-c2c[nH]c3[n+]2CCCCC3)cc1,22.4µM*,?,-5.9%,-12.0%,3.3%
Oc1c(Cl)cc(CN(Cc2cc(Cl)c(O)c(Cl)c2)C2CCCCC2)cc1Cl,.,.,.,.,4.8%[13.5 µM]
FC(F)(F)c1nc(=S)c2ccccc2[nH]1,-31.7%,0.4%,21.2µM*,20µM*,8.91µM*
Cc1nc(N2CCCCC2)sc1C(=O)c1cccc([N+](=O)[O-])c1,?,22.8%,-12.2%,7.1%,10µM*
Cc1cccc(OCCCOc2cccc3cccnc23)c1C,12.6µM*,?,1.5%,79.4µM*,-9.9%
CN(CC(=O)Nc1ccc(F)cc1)C(=O)CN1C(=O)NC(CCc2ccccc2)C1=O (stereo not given),.,.,4.3%,.,.
Brc1ccc(OCCCOc2cccc3cccnc23)cc1,?,?,-12.0%,-0.3%,.
COc1ccc2sc(-c3ccc(SC)cc3)c(/C=C/c3ccc(OC)c(OC)c3)c2c1,.,.,-7.4%,.,.
CCOc1ccccc1NC(=S)N1CCN(c2cccc(OC)c2)CC1,12.6µM*,?,1.7%,13.8%,.
COc1cc2c(cc1O)CCC1C2CC[C@]2(C)[C@@H](O)CC[C@@H]12 (stereo not given in full),.,.,.,.,-1.8%
CC1CCN(S(=O)(=O)c2ccc3c(c2)NC(=O)CS3)CC1,-17.3%,-1.3%,-1.1%,14.0%,.
Fc1ccc(NC(=S)N/N=C/c2ccc(F)c(F)c2)cc1,0.708µM*,3.16µM*,5.7%,24.7%,9.2%
SMILES,RORgamma inh,VP16 counter,PLK1 PBD block,Sfp inh,ALDH1A1 inh
COc1cc(Cn2c3ccc(NC(=O)CCc4ccc(O)cc4)cc3c(=O)n2C)ccc1F,.,.,-4.2%,.,.
Nc1ccc(-c2nc3ccc(N)cc3o2)cc1,?,11.2µM*,-11.6%,8.5%,?
COc1ccc(CC(N)c2csc(Nc3ccc(C(=O)c4ccccc4)cc3)n2)cc1 (stereo not given),.,.,-1.8%,.,.
O=c1c(-c2ccc(Br)cc2)coc2c(CN3CCCCC3)c(O)ccc12,-17.8%,-6.3%,6.1%,21.4%,.
Cc1ccc(/C=N/NC(=O)NC2CCCCC2)o1,-7.1%,1.5%,-0.4%,20.0%,3.55µM*
COc1ccc(NC(=O)c2ccc3c(c2)NC(=O)CS3)cc1S(=O)(=O)Nc1ccc(Br)cc1,-43.2%,?,?,17.8µM*,10µM*
CCOC(=O)C1=CCN(S(=O)(=O)c2ccccc2Br)C1c1ccc(F)cc1 (stereo not given),.,.,-7.1%,.,.
CCCNC(C)C(=O)Nc1ccccc1C (stereo not given),32.2%,0.6%,-6.2%,2.8%,-1.7%
O=C(CC(Nc1ccc(F)cc1)C(=O)OCC(=O)c1cccs1)c1ccccc1 (stereo not given),-29.5%,?,-9.1%,35.5µM*,11.2µM*
O=C(CCl)N(C1CCCC1)C1CCS(=O)(=O)C1 (stereo not given),?,15.8µM*,-5.6%,13.6%,.
CC1(C(=O)Nc2cnc3ccccc3c2)CCN1Cc1cc2ccccc2o1 (stereo not given),.,.,3.8%,.,.
CC1(C(=O)NS(=O)(=O)c2ccc3c(c2)CCO3)CCN1C(=O)C1(c2ccc(Cl)cc2)CCC1 (stereo not given),.,.,-12.7%,.,.
CCCC(C(=O)NC1CCCC1)N(C(=O)Cn1nnc(-c2ccc(C)o2)n1)c1ccccc1F (stereo not given),-0.3%,4.2%,-8.4%,20.0%,.
CC1=C(C(=O)Nc2ccccc2C(=O)N2CCN(c3ccccc3)CC2)SCCO1,.,.,-0.8%,.,.
N#CC1=C(N)Oc2c(ccc3ccccc23)C1c1ccsc1 (stereo not given),1.4%,2.7%,-8.8%,56.2µM*,-9.7%
Cc1cc(C)cc(NC(=S)NCc2ccc3[nH]c4c(c3c2)CCCC4)c1,2.51µM*,7.08µM*,-9.9%,3.3%,-9.3%
COc1cc(C(=O)NC(CCSC)C(=O)Nc2ccc(N3CCOCC3)cc2)cc(OC)c1OC (stereo not given),.,.,-11.9%,.,.
O=C(Nc1ccc(NC(=O)c2ccccc2)nc1)c1ccncc1,-0.4%,-22.6%,16.8µM*,10.3%,-2.2%
C=C(C)C1Cc2c(C)nn(-c3cccc4ccccc34)c2C1 (stereo not given),14.1µM*,?,-9.9%,?,3.4%
CNc1snc(C)c1C(=O)OCC(=O)NCc1ccccc1OC,.,.,3.7%,.,.
O=C(COc1ccc(Br)cc1)Nc1nnc(-c2cccnc2)s1,16.2%,4.6%,29.9µM*,-4.4%,-0.2%
COc1ccc(NC(=O)CN(C)C(=O)C(C)Oc2ccc(Br)cc2)cc1 (stereo not given),.,.,4.0%,.,.
Cc1cccc(C)c1Nc1nnc(SCc2cc([N+](=O)[O-])cc3c2OCOC3)s1,1.3%,2.1%,-13.9%,2.0%,22.4µM*
CCCCCCN1C[C@H](O)[C@@H](n2cc(C3CC3)nn2)C[C@@H]1c1ccccc1,.,.,-7.3%,.,.
CCOC(=O)N1CCN(C(=O)c2ccc3c(=O)n(CC4CCCO4)c(=S)[nH]c3c2)CC1 (stereo not given),-1.7%,-4.3%,-0.4%,-1.5%,14.1µM*
Cc1ncn(-c2ccccc2)c1-c1ccccc1,.,.,-20.8%,.,.

# Compound activity deposited in PubChem BioAssay by National Center for Advancing Translational Sciences (NCATS).
